Measurements from the supplement of paper PMC3334620.
In all, about 33,000 sequences were measured (“E-score (-0.5 to 0.5)”: median about -0.013, highest 2% from about 0.3 on). This is one part of a sample in which the highest values are shown more often than they occur.

Biological target: T1, Msn1 (UniProt P22148)
T1 sequence: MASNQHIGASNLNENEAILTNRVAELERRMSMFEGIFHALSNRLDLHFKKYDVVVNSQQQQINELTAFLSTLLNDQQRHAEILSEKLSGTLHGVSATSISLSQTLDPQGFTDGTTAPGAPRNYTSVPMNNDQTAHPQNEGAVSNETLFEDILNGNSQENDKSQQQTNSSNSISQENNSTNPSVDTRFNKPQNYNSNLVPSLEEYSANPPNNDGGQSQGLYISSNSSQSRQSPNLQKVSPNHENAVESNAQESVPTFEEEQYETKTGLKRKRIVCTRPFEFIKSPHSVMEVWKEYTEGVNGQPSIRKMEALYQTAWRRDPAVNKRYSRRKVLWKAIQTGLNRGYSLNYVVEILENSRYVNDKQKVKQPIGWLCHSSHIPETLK
Experiment: PBM E-score (8-mer binding enrichment) (E-score (-0.5 to 0.5)); higher = stronger / more preferred TF binding
Details: protein concentration: 200 nM; construct: GST-full length
Procedure: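 Universal 'all 10-mer' protein binding microarrays (Agilent AMADID 015681) probed with GST-tagged S. cerevisiae TFs (full-length or DBD) made by in vitro transcription/translation (PURExpress), about 100-200 nM. Bound TF was detected with fluorescent anti-GST. Each ungapped 8-mer (which stands for itself and its reverse complement) is scored by the PBM enrichment score (E-score), a modified Wilcoxon-Mann-Whitney statistic from -0.5 to +0.5, computed with the Universal PBM Analysis Suite. Scale: above 0.35 generally sequence-specific binding.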

First: GTCGGGTA
Second: GACGTCAA
The “PBM E-score” value of the first is higher: 0.0767 for the first, -0.00044 for the second.

First: GTAATATA
Second: GAGAAACC
The “PBM E-score” value of the first is higher: 0.191 for the first, -0.0447 for the second.

Compared with TATGTGAA, GATAAGGC is higher in “PBM E-score” value: -0.121 for the first, 0.0376 for the second.

Going from AAATGTAA to AAATGTTA, the “PBM E-score” value falls from 0.238 to 0.165.

Compared with TAATGTCA, GAATGTGA is lower in “PBM E-score” value: 0.259 for the first, 0.076 for the second.

Compared with GAATGTCA, AAATGTCA is higher in “PBM E-score” value: 0.373 for the first, 0.456 for the second.

First: ACGATAGT
Second: CGACCTGA
The “PBM E-score” value of the first is lower: 0.0402 for the first, 0.0583 for the second.

Compared with CGTTGTGC, AGTTGTCA is higher in “PBM E-score” value: 0.114 for the first, 0.295 for the second.

First: CGTTGTCA
Second: CGTTGTCC
The “PBM E-score” value of the first is lower: -0.023 for the first, 0.413 for the second.

Compared with AGTTGTCC, AGTTGTGC is lower in “PBM E-score” value: 0.441 for the first, -0.273 for the second.

Compared with AATGCGGG, GGGAGCAC is lower in “PBM E-score” value: 0.145 for the first, -0.276 for the second.

First: AAGCTCGT
Second: GCTTCCAA
The “PBM E-score” value of the first is higher: 0.0392 for the first, -0.0663 for the second.

Compared with GTCATTGA, AGCTGGTC is lower in “PBM E-score” value: 0.0439 for the first, -0.0428 for the second.

Going from ACGGGCAG to TGCAGACA, the “PBM E-score” value rises from -0.0886 to 0.33.

First: CGCAGACC
Second: CGCAGACA
The “PBM E-score” value of the first is lower: -0.123 for the first, 0.323 for the second.

Going from CGCAGACG to GGCAGACA, the “PBM E-score” value rises from 0.0312 to 0.079.

Going from AGCAGACA to ATCACTAC, the “PBM E-score” value falls from 0.0142 to -0.126.

Going from CAGTGCTC to AGCGCAGC, the “PBM E-score” value rises from -0.259 to -0.115.

First: ACCGCAAG
Second: ATGCTACC
The “PBM E-score” value of the first is higher: -0.0142 for the first, -0.126 for the second.

Going from AGAGATAT to CGCCGGCG, the “PBM E-score” value rises from 0.0248 to 0.204.

Compared with CCTGCCAA, ATGTCATG is higher in “PBM E-score” value: -0.125 for the first, 0.411 for the second.

First: ATGTCATA
Second: GTGTCAAA
The “PBM E-score” value of the first is higher: 0.448 for the first, 0.096 for the second.

Going from ATGTCAGC to ATGTCAAA, the “PBM E-score” value rises from 0.194 to 0.323.

Going from CTGTCATA to ATGTCAAG, the “PBM E-score” value rises from 0.0936 to 0.217.

Compared with CTGTCAAA, CTGTCATC is higher in “PBM E-score” value: 0.0466 for the first, 0.0737 for the second.

Compared with ATGTCAGG, GTGTCATA is higher in “PBM E-score” value: 0.158 for the first, 0.292 for the second.

Compared with ATGTCATC, AGAGGTTG is lower in “PBM E-score” value: 0.341 for the first, -0.182 for the second.

First: AGGTAACA
Second: AAGTCGCT
The “PBM E-score” value of the first is higher: 0.113 for the first, -0.0636 for the second.

Compared with CTGGGACA, ATGGGACC is lower in “PBM E-score” value: 0.444 for the first, 0.00395 for the second.

First: CTGGGACC
Second: GTGGGAGA
The “PBM E-score” value of the first is higher: -0.269 for the first, -0.317 for the second.

First: GTGGGACA
Second: CTGGGAAA
The “PBM E-score” value of the first is higher: 0.455 for the first, -0.203 for the second.

Going from ATGGGACG to ATGGGACA, the “PBM E-score” value rises from -0.188 to 0.429.

First: GTGGGATA
Second: GACCGTGA
The “PBM E-score” value of the first is lower: -0.0948 for the first, -0.0454 for the second.

Compared with AACGCTAC, CCCAACGC is higher in “PBM E-score” value: -0.137 for the first, 0.0471 for the second.

First: AATACCTG
Second: GGTGAGAC
The “PBM E-score” value of the first is lower: -0.0275 for the first, 0.0221 for the second.

Compared with ACACACCA, CTCCTTCA is lower in “PBM E-score” value: 0.183 for the first, -0.3 for the second.

First: AGAAGCTA
Second: AATGGAGC
The “PBM E-score” value of the first is lower: -0.135 for the first, -0.132 for the second.

Compared with CTTGTGTA, ATTGTGTA is higher in “PBM E-score” value: 0.114 for the first, 0.14 for the second.

First: CGTGTGTC
Second: CTTGTGTC
The “PBM E-score” value of the first is lower: 0.0945 for the first, 0.304 for the second.

First: ATTGTGTG
Second: ATTGTGTC
The “PBM E-score” value of the first is lower: -0.0187 for the first, 0.314 for the second.

Going from AGTCTCCG to ATCACAGC, the “PBM E-score” value falls from 0.159 to 0.053.

First: AAATGAGT
Second: GATGTATA
The “PBM E-score” value of the first is higher: 0.0295 for the first, -0.11 for the second.

Compared with AATGTAAT, AATGTACA is higher in “PBM E-score” value: 0.193 for the first, 0.294 for the second.

Compared with AATGTACC, AATGTACT is higher in “PBM E-score” value: 0.311 for the first, 0.364 for the second.

First: CATGTATA
Second: AATGTACG
The “PBM E-score” value of the first is lower: 0.141 for the first, 0.274 for the second.

First: AATGTATA
Second: ACTGTACT
The “PBM E-score” value of the first is higher: 0.323 for the first, -0.00421 for the second.

First: GCTCCCTA
Second: GAGACCTA
The “PBM E-score” value of the first is lower: -0.334 for the first, -0.0946 for the second.

Compared with AATGTCAT, AATGTCAG is lower in “PBM E-score” value: 0.46 for the first, 0.254 for the second.

Compared with ACTGTCAT, AATGTCAC is higher in “PBM E-score” value: 0.0249 for the first, 0.381 for the second.

First: ACTGTCAC
Second: AGTGTCAT
The “PBM E-score” value of the first is lower: 0.00673 for the first, 0.112 for the second.

Going from GTTTGCCA to CCACCCAG, the “PBM E-score” value rises from -0.0238 to -0.0137.

Going from CGATGTCC to GGATGTTA, the “PBM E-score” value falls from 0.436 to -0.0664.

Going from AGATGTTC to AGATGTCG, the “PBM E-score” value falls from 0.0457 to 0.0151.

First: CTATGTGC
Second: CGATGTAC
The “PBM E-score” value of the first is lower: -0.0695 for the first, 0.169 for the second.

First: CTATGTTC
Second: CGATGTTC
The “PBM E-score” value of the first is higher: 0.103 for the first, -0.0457 for the second.

Going from AGATGTCC to CGATGTCA, the “PBM E-score” value falls from 0.477 to 0.0775.

Going from CTATGTCC to GGATGTCA, the “PBM E-score” value falls from 0.461 to 0.305.

Going from AACAGAGT to AACAGCGT, the “PBM E-score” value falls from 0.128 to 0.0185.

First: ATGGTGGG
Second: CACGCTAG
The “PBM E-score” value of the first is lower: -0.316 for the first, -0.0343 for the second.

Going from AATGGGAC to CGAGCTAG, the “PBM E-score” value falls from 0.0849 to -0.0663.

Compared with GAACAGGC, ACTTGCCT is higher in “PBM E-score” value: -0.164 for the first, -0.136 for the second.

Compared with CTGAAAGC, ACTCGAAG is lower in “PBM E-score” value: 0.0584 for the first, -0.168 for the second.

Compared with AGATGTCA, AGATGTAA is lower in “PBM E-score” value: 0.309 for the first, 0.102 for the second.

Compared with AGATGTGA, ATAAATGG is higher in “PBM E-score” value: -0.0694 for the first, 0.0876 for the second.

Compared with GACACGCA, GACACGGA is higher in “PBM E-score” value: 0.198 for the first, 0.369 for the second.

Compared with AACACGCC, GACACGGC is higher in “PBM E-score” value: -0.12 for the first, 0.197 for the second.

Compared with TACACGGA, GACACGCC is higher in “PBM E-score” value: 0.303 for the first, 0.324 for the second.

Compared with GTCACGGA, CTCACGGA is lower in “PBM E-score” value: 0.308 for the first, 0.0943 for the second.

First: ATCACGGA
Second: CACTAGCA
The “PBM E-score” value of the first is higher: 0.136 for the first, -0.0794 for the second.

First: CCTGAACG
Second: ATAAGAGC
The “PBM E-score” value of the first is lower: -0.104 for the first, 0.0327 for the second.

First: ATCTTGAG
Second: ACGTCATA
The “PBM E-score” value of the first is lower: 0.0323 for the first, 0.235 for the second.

First: AACCTAAA
Second: ACAGTGCG
The “PBM E-score” value of the first is higher: 0.121 for the first, -0.181 for the second.

Compared with CACCGGTA, AGAACTCT is lower in “PBM E-score” value: 0.0943 for the first, -0.119 for the second.

First: CTCCAGTA
Second: TCCGGAGA
The “PBM E-score” value of the first is lower: 0.057 for the first, 0.0632 for the second.

Going from GCCGGAGA to ACCGGACA, the “PBM E-score” value rises from 0.0857 to 0.306.

Going from CCCGGACC to TCCGGACA, the “PBM E-score” value rises from -0.11 to 0.453.

Going from CCCGGACA to ACCGGACT, the “PBM E-score” value falls from 0.425 to 0.0676.

First: TCCGGAAA
Second: GCCGGACA
The “PBM E-score” value of the first is lower: 0.248 for the first, 0.357 for the second.

First: GCCGGACC
Second: ACCGGACG
The “PBM E-score” value of the first is lower: -0.0867 for the first, -0.0239 for the second.

Going from CCCGGACG to CGTCCCGC, the “PBM E-score” value rises from -0.156 to 0.0266.

Compared with AGGTCGCC, AAAAAAGC is higher in “PBM E-score” value: -0.164 for the first, -0.0879 for the second.

Going from AAGGTCCA to CCAGCAAA, the “PBM E-score” value rises from -0.0265 to 0.06.

First: AATGGCCT
Second: CGTATGGC
The “PBM E-score” value of the first is lower: -0.164 for the first, 0.0738 for the second.

First: AGTATGTA
Second: AGTATGTC
The “PBM E-score” value of the first is lower: -0.0186 for the first, 0.353 for the second.

First: CGTATGTA
Second: AGTATGTG
The “PBM E-score” value of the first is higher: 0.148 for the first, 0.0347 for the second.

First: CGTATGTC
Second: CGTTGGAA
The “PBM E-score” value of the first is higher: 0.359 for the first, -0.0918 for the second.
